High-throughput results deposited in PubChem BioAssay by several laboratories.
NALP3 yeast inh: blocks the NALP3 inflammasome reconstituted in yeast | actives 0.39% (n = 330,000) | Yeast reconstituted NLRP3/ASC/caspase-1, beta-gal luminescence, 24 h | inhibition, % at 10 µM;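 active means inhibition of 50% or more; inactive means inhibition below 50%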;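 further: plate controls were induced DMSO wells for no effect and uninduced yeast grown without galactose for full effect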
Rce1 inh: yeast Ras-converting enzyme inhibition | calls only | actives 0.27% (n = 290,000) | Q03530 | yeast membranes, quenched prenylated peptide cleavage fluorescence;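 active means fall in fluorescence gain of 50% or more versus controls, with final raw signal at or below 3038400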;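 further: plate controls were neutral control wells for no effect and wells lacking membranes for full effect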
PERK inhibitor: blocks human PERK kinase | Q9NZJ5 | CHO PERK-DD fusion, SEAP luminescence translation reporter | inhibition, % at 5.6 µM | actives 0.17% (n = 220,000);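 active means inhibition above the mean inhibition of all tested compounds plus 3 SD, set separately per screening campaign, cut at about 2.9% in these data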;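 further: PERK kinase domain activated by AP20187 dimerizer at 100 nM; 0% = DMSO with dimerizer and 100% = rapamycin at 8.4 µM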
Yeast superoxide: lowers age-related superoxide in aged yeast cells. S. cerevisiae aged cells, superoxide DHE fluorescence; stronger effect = lower value. superoxide response (% of plate mean), % at 10 µM. actives 0.18% (n = 330,000). AID 2690;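 active means superoxide response under a set limit, about three screen SD below normal, cut at about 65% in these data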;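 further: yeast aged for seven days with compound at 30 °C before DHE staining; 100% = average MFI of all compound-treated wells on the plate with controls excluded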
NALP1 yeast inh: NALP1 inhibition | AID 2071 | actives 0.61% (n = 280,000) | S. cerevisiae NALP1/ASC/caspase-1 growth, X-gal OD620, 72 h | inhibition, % at 10 µM; in the data active means inhibition mostly above about 24%, no sharp cut-off; inactive means mostly below about 32%
V-ATPase pH: regulators of yeast V-ATPase proton transport | S. cerevisiae, pHLuorin cytosolic pH fluorescence | response, % at 10 µM | actives 0.37% (n = 350,000) | AID 504577; in the data active means response mostly above about 7.3%, no sharp cut-off; inactive means mostly below about 5.4%; further: actives read high
Active calls of the source: *; i = inactive; . = not tested or not shown; + = active, no number. A selection: hits, their analogues and other compounds. The true share with any hit is near 1.6%.

SMILES	NALP3 yeast inh	Rce1 inh	PERK inhibitor	Yeast superoxide	NALP1 yeast inh	V-ATPase pH
OC(CN1CCN(Cc2ccccc2)CC1)Cn1c2ccccc2c2ccccc21 (stereo unspecified)	31	i	-1	87	50*	0
NC1=NC(=Nc2cccc(S(N)(=O)=O)c2)c2ccccc21	16	i	4.0*	104	-1	-2
O=C(Nc1cccnc1Oc1ccc(Cl)cc1)c1cccc2ccccc12	17	+	-1	101	2	0
CC1CCc2nc3ccccc3c(C(=O)OCC(=O)NC3CCS(=O)(=O)C3)c2C1 (stereo unspecified)	-1	i	0	104	-9	1
Cc1ccc(NC(=O)Nc2cccs2)cc1	13	i	1	105	1	23*
O=C1CCCN1CN(C(=O)c1ccccc1)c1ccccc1	0	i	2	80	19	5
COc1ccc(CCn2c(SCCN3CCCCC3)nc3ccccc3c2=O)cc1OC	-3	i	-1	89	34*	-3
COc1cccc(CN2CCNC(=O)C2CC(=O)NCc2cn3ccccc3n2)c1OC (stereo unspecified)	0	i	3.0*	89	-10	-6
O=C(OCc1ccccc1)N1CCCC2CC1c1ccccc12 (stereo unspecified)	.	.	.	.	.	1
COc1ccc(C(CCNCc2ccc(F)cc2)c2ccc(F)cc2)cc1 (stereo unspecified)	35	i	-1	113	68*	2
Cc1ccc(NC2=CC(=O)CC(c3ccco3)C2)c(N)c1 (stereo unspecified)	26	.	0	95	19	2
CCCn1cnc2c(=S)nc(N)[nH]c21	6	i	3.4*	83	4	-1
Cc1ccc(-c2cc[n+](Cc3ccccc3)cc2)cc1	5	i	0	95	4	0
C1CCC(C(CC2CCCCN2)C2CCCCC2)CC1 (stereo unspecified)	48	i	-1	96	71*	-4
CCC(=O)Nc1ccc(S(=O)(=O)NC[C@H]2O[C@@H](n3cc(C)c(=O)[nH]c3=O)C[C@@H]2O)cc1	.	.	.	.	.	-1
C/C(=N/OC(=O)c1cccc(Cl)c1)c1nccs1	-3	i	2	78	8	1
O=C1C=CC(=O)N1c1ccc(-c2nc3ccccc3o2)cc1	.	.	.	.	.	20*
COc1cc(CNCCO)cc(Cl)c1OCc1ccc(Cl)cc1Cl	19	i	-2	112	38*	3
Cc1ccc2c(c1)c(N=Nc1ccc([N+](=O)[O-])cc1)c(O)n2C	9	i	.	99	33*	4
CCOc1cccc(CNCCSc2nnnn2C)c1	-10	i	1	101	27*	5
CCN1CCN(c2ccc(NC(=O)c3cccc(OCc4ccccc4)c3)cc2)CC1	38	+	-1	97	45	4
CC(C)CN1CCC(CN2CCNC(=O)C2=O)CC1	.	.	.	.	.	7
CC1(C)CC2CC(C)(CN2S(=O)(=O)c2ccc(N)cc2)C1 (stereo unspecified)	-7	+	0	102	6	0
COc1ccc2nc(N3CCCCC3)c(C#N)cc2c1	0	i	1	106	14	-2
N#Cc1c(OCC(=O)c2ccccc2)nc2c(c1-c1ccco1)CCc1ccccc1-2	5	+	0	77	4	-1
SMILES	NALP3 yeast inh	Rce1 inh	PERK inhibitor	Yeast superoxide	NALP1 yeast inh	V-ATPase pH
COC(=O)C1CCCN1S(=O)(=O)c1ccc2ccccc2c1 (stereo unspecified)	10	+	1	108	23	-5
CC(C)C(=O)N1CCN(c2nc(-c3ccccc3)c3c(c2C#N)CCCC3)CC1	6	+	-2	125	-16	4
COc1ccc(N2CCN(C(=O)c3ccc4c(c3)CCN4S(C)(=O)=O)CC2)cc1	.	.	.	.	.	0
CCN1CCN(c2c(Cl)cccc2NC(=O)c2ccc([N+](=O)[O-])o2)CC1	36	i	.	96	31*	1
COc1ccc(CCn2c(-c3ccc(Cl)cc3)n[nH]c2=S)cc1OC	18	i	1	100	33*	-3
CCOc1ccc(Nc2nc3ccccc3n3nnnc23)cc1	32	i	1	87	42*	4
CCN(CC)C(=S)SSC(=S)N(CC)CC	31	i	1	90	102*	3
COc1cc(CNC(C)(C)CO)cc(Br)c1OCc1ccc(Cl)cc1Cl	10	i	0	113	58*	-1
CN1OC[C@@H]2CN(Cc3ccccc3)[C@H](c3cccc(-c4ccccc4)c3)C[C@@H]21	.	.	.	.	.	1
Cc1cccc(C)c1NC(=O)CN1C(=O)S/C(=C\c2cccn2C)C1=O	8	i	1	114	40*	0
CCC(C)[C@H](N)C(=O)N[C@H]1CCC2C3CC=C4C[C@@H](O)CC[C@]4(C)C3CC[C@@]21C (stereo partly specified)	.	.	.	.	.	-1
CCCCCCn1c(=O)n2n(c1=O)[C@@H]1CN(S(=O)(=O)c3ccc(C)cc3)C[C@]1(O)[C@@H](OC(=O)NCc1ccco1)C2	.	.	.	.	.	1
O=C(c1cccnc1)N1CCC2CC1c1c(Cl)cccc12 (stereo unspecified)	.	.	.	.	.	-1
CCOC(=O)CCn1c(CC(=O)OCC)nc2ccccc21	1	i	0	103	-8	5
CC(=O)Nc1cc(C(F)(F)F)ccc1Oc1cccc(Br)c1	7	+	1	94	-6	3
CN(C)CCN(C(=O)c1ccc2c(c1)CCCC2)c1nc2c(F)cccc2s1	16	i	.	104	42*	-1
Cc1ccc(CCNS(=O)(=O)c2ccc3c(c2)C(C)(C)C(=O)N3C)cc1	-5	i	.	88	-7	25*
CCc1noc(C)c1C(=O)OCC(=O)Nc1ccc(F)cc1Cl	23	.	.	100	.	-5
COc1ccc(OCCC(=O)OCC(=O)Nc2cccc(S(=O)(=O)N3CCOCC3)c2)cc1	3	i	3.3*	101	26	-2
Cc1ccc(S(=O)(=O)N2C[C@@H](C)[C@]3(C2)[C@H](O)[C@H](OC(=O)Nc2cccs2)C[C@H]2C(=O)N(c4ccccc4)C(=O)[C@H]23)cc1	.	.	.	.	.	3
CCN1CCN(CC(=O)N2N=C(c3ccc(OC)cc3)CC2c2ccc(OC)cc2)C(=O)C1=O (stereo unspecified)	-4	i	0	106	20*	-3
C#CCN(C[C@@H]1[C@@H](OC(=O)NCc2ccco2)[C@@H](OC(=O)NCc2ccco2)CN(C(=O)OC(C)C)N1C(=O)OC(C)C)S(=O)(=O)c1ccc(C)cc1	.	.	.	.	.	2
O=C1Cc2c([nH]c3ccc([N+](=O)[O-])cc23)-c2ccccc2N1	.	.	.	.	.	-4
C[C@@H]1CN([C@@H](C)CO)C(=O)CCCn2nncc2CO[C@H]1CN(C)S(=O)(=O)c1cccc(C#N)c1	.	.	.	.	.	1
CCCCCCn1ccc(=N)cc1	23	i	1	94	23	-1
